Experimental findings from PubChem BioAssay are described below.

Structures are written as SMILES. Inconclusive results are not listed. Activity calls are given as the source filed them.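 How the source made its calls, unless noted: active means normalized viability below 100% at a tested concentration; inactive means the rest.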

The nature of test [1]: growth inhibition of DIPG glioma cells, dose response, cell-based, SU-DIPG-XVII, MIPE5.0, CellTiter-Glo, qHTS (AID 1347060; cut-off not given, nearly all actives have AC50 up to about 26 µM;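 on AC50: cells exposed to compound for 48 hours before viability readout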). Particulars: SU-DIPG-XVII viability, CellTiter-Glo ATP luminescence.
Test [2] in a line: growth inhibition of DIPG glioma cells, dose response, cell-based, SU-DIPG-XIII, MIPE4.0, CellTiter-Glo, qHTS (AID 1347061; cut-off not given, nearly all actives have AC50 up to about 37 µM;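 further: cells exposed to compound for 48 hours before readout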). Particulars: SU-DIPG-XIII viability, CellTiter-Glo ATP luminescence. (In general: Cellular ATP, detected with luciferase, serves as a proxy for viable cell number.)
The nature of test [3]: growth inhibition of DIPG glioma cells, dose response, cell-based, JHH-DIPG-1, MIPE4.0, CellTiter-Glo, qHTS (AID 1347062; cut-off not given, nearly all actives have AC50 up to about 27 µM;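 on AC50: cells exposed to compound for two days before readout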). Particulars: JHH-DIPG-1 viability, CellTiter-Glo ATP luminescence.
A short description of test [4]: growth inhibition of DIPG glioma cells, dose response, cell-based, SU-DIPG-IV, MIPE4.0, CellTiter-Glo, qHTS (AID 1347063; cut-off not given, nearly all actives have AC50 up to about 30 µM;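 further: compound exposure lasted 48 hours before the viability readout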). Particulars: SU-DIPG-IV viability, CellTiter-Glo ATP luminescence.
Test [5] is described as follows: growth inhibition of DIPG glioma cells, dose response, cell-based, SU-DIPG-XIII, MIPE5.0, CellTiter-Glo, qHTS (AID 1347064; cut-off not given, nearly all actives have AC50 up to about 23 µM;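 on AC50: cells exposed to compound for 48 hours before the viability read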). Particulars: SU-DIPG-XIII viability, CellTiter-Glo ATP luminescence.
Test [6] is described as follows: viability loss in pontine glioma line – cell-based, SU-DIPG-XXV, MIPE5.0, CellTiter-Glo, qHTS, dose response (AID 1347065; cut-off not given, nearly all actives have AC50 up to about 26 µM;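 further: cells exposed to compound for 48 hours before ATP readout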). Particulars: CellTiter-Glo ATP luminescence.
The nature of test [7]: SU-DIPG-VI glioma cell viability, MIPE4.0 library, CellTiter-Glo luminescence, qHTS (AID 1347066; cut-off not given, nearly all actives have AC50 up to about 30 µM;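 further: cells exposed to compound for 48 hours before readout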). Particulars: CellTiter-Glo ATP luminescence.
Test [8] in a line: JHH-DIPG-1 glioma cell viability, MIPE5.0 library, CellTiter-Glo luminescence, qHTS (AID 1347067; cut-off not given, nearly all actives have AC50 up to about 26 µM;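 further: cells exposed to compound for 48 hours before readout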). Particulars: JHH-DIPG-1 glioma viability, CellTiter-Glo ATP luminescence.
Test [9] is described as follows: SU-DIPG-XXV glioma cell viability, MIPE5.0 library, qHTS (AID 1347068; cut-off not given, nearly all actives have IC50 up to about 30 µM;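 further: cells exposed to compound for 48 hours before viability readout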). For orientation: qHTS replaces the single test concentration by a dilution series.
A short description of test [10]: sensitizers of A549 cells to miR-34 induction, primary screen, imaging, A549 dox-inducible miR-34, nuclei and caspase counts (AID 1347080;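 active means compounds whose cell count with miR-34 switched on is under 0.7 times the count with it off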). Particulars: A549 miR-34 inducible, Hoechst nuclei count, 48 h.
Test [11] is described as follows: survival rescue of mitochondrial mutant cells in low glucose, primary screen, MELAS cybrids, Rieske KO mouse fibroblasts, CellTiter-Glo (AID 1508586;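 active means mean z-score across replicates of 1.96 or higher in either the MELAS or the Rieske mutant cell line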;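 further: z relative to plate mean and SD of compound and empty wells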).
Test [12] in a line: modifiers of HSF1 nuclear foci, imaging, Selleck Cancer Library (AID 1347162; in the data active means plate-normalised HSF1 focus index below about 0.46). Particulars: human cells, at 10 µM; SSMD: measured here: HSF1 foci SSMD mean; cell count: measured here: cell number; plate-normalised HSF1 focus index: stronger effect = lower value.
A short description of test [13]: ovarian cancer cell viability with rucaparib, profiling panel, oncology-focused library, rucaparib conditional (AID 1508598). Particulars: patient-derived ovarian cancer cells, CellTiter-Glo viability, 144 h, stronger effect = lower value.
The mark [14] stands for this setting: stronger effect = lower value, cell number ratio, induced over uninduced.
Setting [15] is: measured here: relative caspase fold change +Dox/-Dox.
Setting [16] is: measured here: total cells with miR-34 induction, stronger effect = lower value.
The mark [17] stands for this setting: measured here: total cells without miR-34 induction.
The mark [18] stands for this setting: MELAS cybrid survival, CellTiter-Glo 48 h, stronger effect = higher value.
[19] abbreviates: Rieske KO mouse fibroblast survival, CellTiter-Glo 72 h.

On to `CN[C@@H]1C[C@H]2O[C@@](C)([C@@H]1OC)n1c3ccccc3c3c4c(c5c6ccccc6n2c5c31)C(=O)N[C@H]4O`, for which the AC50 in [1] is 135 nM (active); in test [2], 590 nM (active); in [3], 187 nM (active); in test [4], 1320 nM (active); in test [5], 85.5 nM (active); in test [6], 30.3 nM (active). The AC50 in test [7] is 296 nM (active); in test [8] it was 38.2 nM (active). Moreover, the IC50 in test [9] was 605 nM (active).
For `O=C(NOCC(O)CO)c1cc(Br)c(F)c(F)c1Nc1ccc(I)cc1F` (stereo unspecified), the AC50 in [1] is 2090 nM (active); in [2] it was 2640 nM (active); in [3], 16600 nM (active); in test [4], 20900 nM (active); in [5], 1480 nM (active); in test [6] it was 3720 nM (active). Besides, the AC50 in test [8] was 468 nM (active). Also, the outcome in test [7] was inactive. Also, the results for the fold change in test [10] (setting [14]) and in test [10] (setting [15]) were 1.01 (inactive) and 1.08, respectively. The cell count stood at 3740 in test [10] (setting [16]) and 3720 in test [10] (setting [17]). For the same compound, the results for the z-score in [11] (setting [18]) and in [11] (setting [19]) were -0.561 (inactive) and -0.494, respectively.
As to `COc1ccc(C2(C#N)CCC(C(=O)O)CC2)cc1OC1CCCC1` (stereo unspecified), the compound was called inactive in test [1], in test [2], in test [3], in [4], in test [5] and in [6]. Also, the compound was classed as inactive in test [7]. The fold change is 0.931 (inactive) in test [10] (setting [14]) and 0.847 in [10] (setting [15]). Further, the cell count in test [10] (setting [16]) was found to be 7550; in test [10] (setting [17]), 8110. Moreover, the results for the z-score in test [11] (setting [18]) and in [11] (setting [19]) were -0.364 (inactive) and 0.0886, respectively.
As to `Nc1ccc(C(=O)Nc2cccc(-c3nc(N4CCOCC4)c4oc5ncccc5c4n3)c2)cn1`, the AC50 in test [1] was 4680 nM (active); in test [2], 18700 nM (active); in [3], 16600 nM (active); in [4] it was 16600 nM (active); in test [5], 8330 nM (active); in test [6] it was 2090 nM (active). For the same compound, the AC50 is 11800 nM (active) in test [7] and 8330 nM (active) in test [8]. Besides, the results for the fold change in test [10] (setting [14]) and in [10] (setting [15]) were 1.02 (inactive) and 0.903, respectively. The cell count in test [10] (setting [16]) was 2410; in [10] (setting [17]) it was 2370; in test [12], 6980. The same compound gave an SSMD in test [12] of -0.394. In test [12], the plate-normalised HSF1 focus index was 0.989 (inactive). The z-score is 3.1 (active) in test [11] (setting [18]) and -2.85 in test [11] (setting [19]). Moreover, the viability is 106% (inactive) in test [13] (at 0.000305 µM, OCI-C5x cells, with rucaparib 10 µM, 100% = cells with rucaparib alone); 111% (inactive) in test [13] (at 0.000305 µM, OCI-C5x cells, without rucaparib); 83.5% (active) in [13] (at 0.000305 µM, OCI-P5x cells, with rucaparib 20 µM, 100% = cells with rucaparib alone); 86.3% (active) in test [13] (at 0.000305 µM, OCI-P5x cells, without rucaparib); 106% (inactive) in [13] (at 0.00122 µM, OCI-C5x cells, with rucaparib 10 µM, 100% = cells with rucaparib alone); 107% (inactive) in test [13] (at 0.00122 µM, OCI-C5x cells, without rucaparib). Also, the viability in [13] (at 0.00122 µM, OCI-P5x cells, with rucaparib 20 µM, 100% = cells with rucaparib alone) was 68.8% (active); in test [13] (at 0.00122 µM, OCI-P5x cells, without rucaparib), 85.2% (active); in [13] (at 0.00488 µM, OCI-C5x cells, with rucaparib 10 µM, 100% = cells with rucaparib alone), 105% (inactive); in test [13] (at 0.00488 µM, OCI-C5x cells, without rucaparib), 108% (inactive); in test [13] (at 0.00488 µM, OCI-P5x cells, with rucaparib 20 µM, 100% = cells with rucaparib alone), 71.1% (active); in [13] (at 0.00488 µM, OCI-P5x cells, without rucaparib) it was 81% (active). In addition, the viability in test [13] (at 0.0195 µM, OCI-C5x cells, with rucaparib 10 µM, 100% = cells with rucaparib alone) is 115% (inactive).

The AC50 is the concentration at which the activity in the assay is half-maximal. What is called IC50 is the concentration at which inhibition is half-maximal. What is called viability is a read-out of living cells in per cent, often relative to untreated cells.
